# Data reported in PubChem BioAssay AID1918969 (ICCB-Longwood Screening Facility, Harvard Medical School, 2023).
# Where “and” joins values, the source holds several entries; their conditions need not be identical. Identical values can stand only once. About 280 (0.15%) of roughly 190,000 compounds were called active. Cut-off read from the data, not from the text of the source: active = inhibition above about 27% (passing the limit was not always enough); inactive = the rest. Many of the other results were omitted from the sample, so actives are more common in it than they were.
# System: HCMV UL50-UL53 nuclear egress complex (human cytomegalovirus)
# Assay: HCMV nuclear egress complex disruptors – biochemical, HTRF (AID 1918969)
# Conditions: HTRF UL50-UL53 interaction, normalized percent inhibition; active compounds read high; concentration not given here
row,SMILES,inhibition
1,C=CCn1c(=O)c(C(=O)NCc2ccc3c(c2)OCO3)c(O)c2ccccc21,-23.4% (inactive)
2,O=c1c(-c2nnc3c(Cl)nc4ccccc4n23)coc2ccccc12,-9.1% (inactive)
3,CCC(Sc1nc2ncccc2o1)C(=O)N(Cc1ccccc1)C(C)C (stereo unspecified),-29.3% (inactive)
4,Cc1n[nH]c(C)c1Cc1ccc(N)cc1,-0.1% (inactive)
5,CCN(CC)S(=O)(=O)c1ccc(N=Nc2c(O)[nH]c(=S)[nH]c2=O)cc1,-70.2% (inactive)
6,N#CC(=C=[N-])c1nc2ccccc2nc1-[n+]1cccc(NC(=O)c2ccc(Br)o2)c1,-17.4% (inactive)
7,COc1cccc(NC(=O)c2c(-c3cccnc3)noc2C)c1,-15.4% (inactive)
8,O=C1CN(S(=O)(=O)c2ccc(-c3ccc(=O)[nH]n3)s2)c2ccccc2N1,-43.4% (inactive)
9,Cc1ccc(NC(=O)Cn2cnc3ccc(S(=O)(=O)N4CCC(C)CC4)cc3c2=O)cc1F,-4.6% (inactive)
10,O=C(NCCO)c1ccc(C(=O)NCCO)cc1,-13.4% (inactive)
11,CCOc1ccc(/C=C2\SC(=O)N(CCNC(=O)c3c(CC)noc3C)C2=O)cc1OC,-3.2% (inactive)
12,Cc1ccc(S(=O)(=O)C2(C(=O)N3CCc4ccccc43)CC2)cc1,1% (inactive)
13,O=C(O)CCCOc1ccc(Cl)cc1,-22.4% (inactive)
14,CCc1ccccc1N1CC(c2nc3ccccc3n2CCCCOc2ccccc2)CC1=O (stereo unspecified),74.6% (active)
15,Fc1cccc(Cl)c1CSc1nnc(-c2c[nH]c3ccccc23)o1,15.6% (inactive)
16,NC(=O)c1ccc2c3c(cccc13)CC2,-30.8% (inactive)
17,CCOC(=O)c1ccc(N=C2SC(C(=O)Nc3ccc(C)cc3C)CC(=O)N2C)cc1 (stereo unspecified),-8.2% (inactive)
18,S=C(c1ccncc1)N1CCOCC1,-13.4% (inactive)
19,C#CCn1c(O)c(N=NC(=O)c2cc(OC)c(OC)c(OC)c2)c2ccccc21,-43.6% (inactive)
20,CCN(CC)c1nc(-c2ccccc2O)nc2ccccc12,-4.1% (inactive)
21,Cn1c(=O)n(C)c2cc(N3CCOCC3)c(NS(=O)(=O)c3ccc4c(c3)CCCC4)cc21,-20% (inactive)

row,SMILES,inhibition
1,COc1ccc(OC)c(NC(=O)Cn2cnc3c2c(=O)n(C)c(=O)n3C)c1,-4.9% (inactive)
2,O=C(NC1CCCC1)c1ccc(N2CCOc3ccccc32)s1,42.2% (active)
3,NNC(=O)CCCc1nc2ccccc2s1,-31.3% (inactive)
4,CCOc1ccc(CN(C)C(=O)C2=NNC(=O)CC2)cc1,-31.5% (inactive)
5,CCOc1cccc(C(=O)Nc2ccccc2C(=O)OC)c1,9.1% (inactive)
6,CC(Nc1nc(N2CCCC2)nc2ccccc12)c1ccccc1 (stereo unspecified),38.8% (inactive) and -22.4% (inactive)
7,O=C1c2ccccc2C(=O)C1c1ccccc1F,-3.9% (inactive)
8,O=C(OCc1nc2ccccc2s1)c1coc2ccccc2c1=O,54.6% (active)
9,COc1cc(C=C2C(=O)NC(=O)NC2=O)ccc1OCCOc1ccc([N+](=O)[O-])cc1,1.5% (inactive)
10,COc1ccc(NC(=O)CN2C(=O)C(C)(C)c3ccccc32)cc1,-13.1% (inactive)
11,CC1=NOC(=O)C1C(c1cccc(Br)c1)c1c(C)[nH]n(-c2ccccc2)c1=O (stereo unspecified),59.5% (active)
12,CCOc1ccc(NC(=O)CCCN2C(=O)/C(=C/c3ccc(Cl)cc3)SC2=S)cc1,-12.3% (inactive)
13,CCN1C(=O)c2cccc3c(S(=O)(=O)Nc4cccc(C)n4)ccc1c23,-9% (inactive)
14,Cc1c(C(=O)O)sc2ncnc(N3CCN(c4ccccn4)CC3)c12,-8.6% (inactive)
15,CCOC(=O)C1(C2(O)C(=O)c3ccccc3C2=O)CCCC1=O (stereo unspecified),7.6% (inactive)
16,CC(C)Nc1nc(-c2ccccc2O)nc2ccccc12,54.6% (active)
17,CC1CN(Cn2[nH]c(=O)ccc2=O)CC(C)O1 (stereo unspecified),-7.4% (inactive)
18,O=C(Nc1c[nH]c(=O)[nH]c1=O)c1ccco1,-1.3% (inactive)
19,Cc1ccc(N2C(=O)/C(=C/c3ccc(OCC(=O)O)c(Br)c3)C(=O)NC2=S)cc1,-28.5% (inactive)
20,CC(C(=O)OCc1ccc(F)cc1)N1C(=O)c2ccccc2C1=O (stereo unspecified),-2.6% (inactive)
21,Cc1ccc(S(=O)(=O)N(C)CC(=O)OCc2nc3ccccc3s2)cc1,-25.9% (inactive)

row,SMILES,inhibition
1,O=C(CC(c1ccccc1)c1ccccc1)NCc1ccco1,13.4% (inactive)
2,CCCc1oc2cc(O)ccc2c(=O)c1Oc1ccc(F)cc1,3.5% (inactive)
3,Cc1cc(C)c(C(N)=O)c(=O)[nH]1,-10.3% (inactive)
4,N#CC(C#N)=C1SCN(c2cccc(Cl)c2)CS1,-5% (inactive)
5,CCn1c(=O)c(=O)n(CC)c2cc(N3CCCCC3)c(NC(=O)c3cccc(F)c3)cc21,-3.5% (inactive)
6,COc1ccc(OCCCn2c(C3CC(=O)N(c4ccc(F)cc4)C3)nc3ccccc32)cc1 (stereo unspecified),-4.1% (inactive)
7,COc1ccc(C2CC(=O)C3=C(C2)NC(C)=C(C(=O)Nc2ccc(C)cc2)C3c2ccccc2)cc1OC (stereo unspecified),-11.7% (inactive)
8,COC(=O)c1ccc(C)c(NS(=O)(=O)c2ccc3c(c2)c(=O)sn3C)c1,-31.7% (inactive)
9,O=C(NCc1cc2ccccc2s1)c1ccc(N2CCOCC2)nc1,-4.6% (inactive)
10,O=C(Oc1ccccc1)c1cccc(C(=O)Oc2ccccc2)c1F,-13.9% (inactive)
11,COC(=O)c1cc(S(=O)(=O)N2CCc3ccccc3C2)c[nH]1,-4.8% (inactive)
12,CCc1nc(-c2cc(S(=O)(=O)N3CCCC(C(=O)Nc4ccc(C)c(F)c4)C3)c(C)s2)no1 (stereo unspecified),-9.2% (inactive)
13,COC(=O)c1cc(OC(=O)c2cc(OC)cc(OC)c2)cc(C(=O)OC)c1,6.8% (inactive)
14,CCCC(O)c1nc2ccccc2n1CCOc1ccccc1Cl (stereo unspecified),-14.3% (inactive)
15,CC(C)CN(CC(C)C)C(=O)CCN1C(=O)c2ccccc2C1=O,-21.3% (inactive)
16,CCCC1O[C@@H]2CC3C4CCC5=CC(=O)C=CC5(C)C4[C@@H](O)CC3(C)[C@]2(C(=O)CO)O1 (stereo partly specified),-70.7% (inactive)
17,CCCCCCCCCCCCCCCC(=O)O[C@@H]1[C@@H](O)[C@@H](O)C([C@H](NC(=O)[C@@H]2C[C@@H](CCC)CN2C)[C@H](C)Cl)O[C@@H]1SC (stereo partly specified),-4.7% (inactive)
18,CCCn1c2ccccc2n2cc(-c3ccc(F)cc3)nc12,-23.6% (inactive)
19,Nc1nc(N)nc(SCC(=O)N2CCCC2)n1,-9.6% (inactive)
